The panel holds about 83,000 compounds, 20% with a hit somewhere; the sample as a whole holds those more often.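 Activity criterion: percent growth below 10, measured after cells in 96-well plates were exposed to a single compound concentration for 48 hours.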 A number with no mark means an inactive call. Calls of active or inactive are those of the source.

In the assay the test system is A498 renal. The assay can be described thus: NCI-60 one-dose screen, 48 h (100 = growth as untreated, 0 = no growth, -100 = all killed). Conditions: 10 µM unless noted. The procedure:
Growth inhibition of the A498 human tumor cell line is measured as a screen for anti-cancer activity. Cells are grown in 96 well plates and exposed to the test compound for 48 hours. Compounds are tested at a single concentration, which is 10^-5 M for most compounds. The reported endpoint is percent growth (GI% or GIPRCNT), where numbers from 0 - 100% represent growth inhibition, and numbers from -100% - 0 represent cell death. For example, a value of 40 represents 60% growth inhibition. A value of 0 means no net growth occurred over the course of the experiment. A value of -40 indicates 40% of cells at the beginning of the experiment died by the end of the experiment. A value of -100 means all cells are dead at the end of the experiment.
NCI-60 Human Tumor Cell Lines Screen was performed using the standard one-dose NCI protocol, which is described in more detail at https://dtp.cancer.gov/discovery_development/nci-60/default.htm.
Compounds with GIPRCNT values below 10 were considered active. Activity score was based on GIPRCNT using the following formula: […]
Score is 0 for GIPRCNT values of 100 or above, 50 for GIPRCNT values of 0, and 100 for GIPRCNT values of -100.
Consider `O=C1/C(=C/c2ccccc2)CN(C(=O)c2cccnc2)C/C1=C\c1ccccc1`, for which the growth is 65.3%.
The same measure for `CCCCCSB(SCCCCC)c1ccccc1`: 95.4%; for `CN1CCN(c2ccc(NC(=O)c3cncnc3Nc3ccc4c(ccn4Cc4cccc(F)c4)c3)cc2)CC1`: 77%; for `COC(=O)C1=Nc2ccc(F)cc2/C1=C\c1sc(Nc2ccc(O)cc2)nc1O`: 42.4%.
The same measure for `COc1ccc(C2=Nc3c/c(=C\c4c(O)[nH]c5cc(Cl)ccc45)ccc3=N2)cc1`: 68.5%; for `CC1O[C@@H]2C[C@@](O)([C@H]1O)n1c3ccccc3c3c4c(c5c6ccccc6n2c5c31)C(=O)NC4=O` (stereo not given in full): 42.4%; for `COc1cc2ncnc(Nc3ccc(F)c(Cl)c3)c2cc1OCC(=O)N1CCN(c2ccc(F)cc2)CC1`: 72.5%.
With `O=C1c2cc3c(cc2-c2c1c1ccc(Cl)cc1c(=O)n2C[C@H](O)CO)OCO3`, the growth was -79.1% (active).
The same measure for `CCC(CC)(N(CC(=O)O)CC(=O)O)C(CC)(CC)N(CC(=O)O)CC(=O)O`: 126%.
The same measure for `O=C(Nc1ccccc1)c1sc(-c2ccccc2)cc1O`: 94.6%; for `N#Cc1c(N2CCOCC2)nc(=S)[nH]c1-c1ccccc1`: 13.7%.
Next, `COc1cc2c(/C=C3\C(=O)Nc4ccccc43)c(C(=O)O)[nH]c2cc1C`: 136%; `COc1ccccc1NC(=O)c1ccc(/C=C/C(=O)c2nccn2C)cc1`: -39.8% (active); `COc1cc(-c2nc3occn3c2-c2ccnc(NCCCNS(=O)(=O)c3ccccc3)n2)ccc1F`: 57.1%.
On to `CN(C)Cc1ccc(C(=O)Nc2ccc3ncnc(Nc4ccc(Oc5cccc(F)c5)c(Cl)c4)c3c2)cc1`, for which the growth is 19.2%.
Next, `Cc1ncc(C(=O)Nc2ccc(CN3CCN(C)CC3)c(C(F)(F)F)c2)cc1C#Cc1cnc(N)c2ccncc12`: -90.2% (active); `Cc1cc2nc(-c3c(-c4ccc(F)cc4)nc4sccn34)[nH]c2cc1C`: 89.2%.
Next, `COc1cc(C(=O)/C=C/c2ccc(N3CCN(C)CC3)cc2)cc(OC)c1OC`: 108%; `Cn1cc(-c2nn3cc(-c4ccccc4)nc3s2)c2ccccc21`: 85.3%.
The same measure for `COc1ccc(C/C(C)=C(/c2ccc(OCCN3CCCCCC3)cc2)c2ccc(OC(=O)NCc3ccccc3)cc2)cc1`: 97.3%.
`COc1ccc2nc3ccccc3c(NCc3ccccc3)c2c1`: the growth was -14.3% (active).
Next, `CS(=O)(=O)Nc1cc(-c2ccc3ncnc(Nc4ccc5c(cnn5Cc5cccnc5)c4)c3c2)cnc1Cl`: 19.2%; `COc1ccc(NC(=O)c2sc3nc4c(cc3c2N)CCCC4)cc1`: 5.75% (active).
Next, `COc1ccc(-c2cn(-c3ccc(Cl)cc3)c(SCC(=O)c3ccc([N+](=O)[O-])cc3)n2)cc1`: 85.2%; `NNC(=S)N/N=C/c1ccccn1`: 70.4%.
Next, `Cc1ccc(C(=O)c2ccc(CC(=O)N/N=C/c3ccc(O)cc3O)n2C)cc1`: 87.4%.
Take `C=C1C(=O)O[C@H]2[C@H]1CC/C(COC(=O)NCc1ccc(Cn3c(=O)sn(-c4ccc(OC)cc4)c3=O)cc1)=C\CC[C@@]1(C)O[C@@H]21`: the growth is 89.2%.
Next, `COc1ccc2nc3ccccc3c(NCc3ccc(F)cc3)c2c1`: -8.16% (active); `O=C(O)CCCc1cnc2c3sccc3nc(SCc3c(Cl)cccc3Cl)n12`: 46.1%; `CCOC(=O)c1c2c(n3c1NCC3)-c1ccccc1C2=O`: 100%.
As to `O=C(Nc1ncc(Cc2ccccc2Cl)s1)c1cccs1`, the growth is 67.1%.
As for `CCOC(=O)C/C(=N\Nc1cc(=O)[nH]c2ccc(Cl)cc12)C(=O)OCC`, the growth is 108%.
On to `N#Cc1c(Nc2ccc(F)cc2)n[nH]c1-c1cccs1`, for which the growth is 103%.
The same measure for `Cn1cc(/C=C2/C(=O)Nc3ccccc32)c2ccccc21`: 118%.
Regarding `COc1cc(/C=C2\C(=O)N(c3c(Cl)cccc3Cl)c3ccccc32)cc(OC)c1OCCCCCCn1c2ccccc2c(=O)c2ccccc21`, the growth was 123%.
Next, `C[C@H]1[C@H](C)CC[C@]2(C(=O)O)CC[C@]3(C)C(=CC[C@@H]4[C@@]5(C)C[C@@H](Cc6cn([C@@H]7O[C@H](CO)[C@@H](O)[C@H](O)[C@H]7O)nn6)[C@H](O)C(C)(C)[C@@H]5CC[C@]43C)[C@H]12`: 80.7%; `C/C(C=O)=C\c1ccc2c(c1)OCO2`: 68%.
Consider `COc1cc2oc(-c3cccc(NC(=O)c4ccc5c(c4)OCO5)c3)cc(=O)c2c(OC)c1OC`, for which the growth was 61.1%.
Turning to `COc1ccc(Nc2ncccc2NC(=O)c2cn(Cc3cccc(Oc4ccccc4)c3)nn2)cc1OC`, the growth is 69.6%.
The same measure for `O=C(CSc1nc2ccc([N+](=O)[O-])cc2[nH]1)Nc1ccc(Br)cc1`: 30.9%.
